The values that follow come from PubChem BioAssay (Tox21).

Each structure is given as a SMILES string. Inconclusive results are not listed. A call without a number means that no potency is given here. Values without a mark were called inactive. Calls of active or inactive are those of the source. Calls follow the shape of the full dose curve.

The test can be described thus: qHTS assay to identify small molecule agonists of the hypoxia (HIF-1) signaling pathway - cell viability counter screen (AID 1224844). Also: nearly all actives have a fitted effect of over 50% in size. Conditions: HRE-bla ME-180 viability, CellTiter-Glo luminescence, 17 h; series mostly up to 76.8 µM. In short, it runs like this: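 CellTiter-Glo luminescence read-out, 30 min RT, taken in the same wells as the beta-lactamase HRE reporter assay; HRE-bla ME-180 cells, 0.5% dialyzed FBS, 17 hr compound treatment at 37C, 5% CO2.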
In the case of `O=C(O)c1cccc(C(F)(F)F)c1`, the Potency result was “inactive”. Still for that read-out and setting: the entry for `O=C(O)CCN(C1(C(=O)NO)CCCC1)S(=O)(=O)c1ccc(Oc2ccc(F)cc2)cc1` is “inactive”. The same measure, in the same setting: the entry for `Cc1nc(-c2ccc(Cl)cc2)oc1COC(C)(C)C(=O)O` is “inactive”; for `O=C(O)c1cc(=O)c2ccccc2o1` it is “inactive”; for `OCC(F)(F)F` it is “inactive”. Same read-out and setting: with `Cc1cccc(C(=O)O)c1O` the entry was “inactive”. In the case of `C=CC(C)(CCC=C(C)C)OC=O` (stereo not given), the Potency entry is “inactive”. Same read-out and setting: with `OC[C@@H](O)[C@@H](O)CO` the entry was “inactive”; with `CCC(COC(=O)CCS)(COC(=O)CCS)COC(=O)CCS`, “inactive”; with `Cc1cccc(C)c1NC(=O)c1ccc(N)cc1`, “inactive”. For the compound `Cc1c(N)cccc1C(F)(F)F`, the Potency entry was “inactive”. In the case of `CCCCCCOC(=O)C(C)CC` (stereo not given), the Potency entry was “inactive”. As to `C1CCC(SSC2CCCCC2)CC1`, the Potency entry was “inactive”. Turning to `CC(C)Cn1cnc2c(N)nc3ccccc3c21`, the activity change, negative = cytotoxicity was 18.6% [at 15.8 µM]. On to `CC(=O)c1ccc(C(C)=O)cc1`, for which the Potency entry is “inactive”. Still for that read-out and setting: with `CC(C)(c1cc(Br)c(OCC(Br)CBr)c(Br)c1)c1cc(Br)c(OCC(Br)CBr)c(Br)c1` (stereo not given) the entry was “inactive”; with `Clc1sc(Cl)c(Cl)c1Cl`, “inactive”. Still for that read-out and setting: with `Cc1cc(-c2ccc(N=Nc3cc(S(=O)(=O)O)c4ccccc4c3N)c(C)c2)ccc1N=Nc1cc(S(=O)(=O)O)c2ccccc2c1N` the entry was “inactive”; with `CCCCCc1ccc(Cl)cc1`, “inactive”. On the same count and under the same terms, with `Cc1ccc(C)cc1` the entry was “inactive”; with `Cc1ccc(-c2ccccc2)cc1`, “inactive”; with `COc1cc(/C=C/c2ccccc2)oc(=O)c1`, “inactive”.

Consider `Cc1ccc(C(C)C)cc2c(C)ccc1-2`, for which the Potency entry is “inactive”.

As to `CC(C)(C)C1CCC(=O)CC1`, the Potency entry is “inactive”. Same read-out and setting: the entry for `S=c1nccc[nH]1` is “inactive”.
